# Inconclusive results are not listed. Calls of active or inactive are those of the source. The call rests on the fitted dose curve. Starred links: 1 amine or outer side, 2 acyl side, 3 side chain; linkers in the order of their positions; H or OH if unused. Positions of bridges follow the written chain, without caps; N, C: chain ends. Non-standard residues stand in square brackets, D forms with d. Residues, ends and D or L forms follow the SMILES beside them. Chains are numbered I, II in the order given. Actinocin(9to1) = Cc1c2oc3c(C)ccc(C(=O)[*:1])c3nc-2c(C(=O)[*:2])c(N)c1=O; NMeV = CN[C@H](C(=O)O)C(C)C; Sar = CNCC(=O)O
# Target: Acetylcholinesterase (Homo sapiens) (UniProt P22303)
# Assay: Acetylcholinesterase (AChE) small molecule antagonists: colormetric cell-based qHTS assay (AID 1347395); further: nearly all actives have a fitted effect of over 30% in size
# Conditions: SH-SY5Y cells AChE activity, colorimetric (Ellman); series mostly up to 115 µM; activity, negative = inhibition: at the top concentration
# In short: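 Homogeneous whole-cell format. SH-SY5Y cells seeded overnight, dosed with compound (30 min, 37 C, 5% CO2), then given DTNB/acetylthiocholine cocktail for 90 min at 37 C; colorimetric signal.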
# On the % scale 0 is the no-effect control and ±100 the full control effect.
# Sequence of Acetylcholinesterase (Homo sapiens) (P22303 whole entry, looked up): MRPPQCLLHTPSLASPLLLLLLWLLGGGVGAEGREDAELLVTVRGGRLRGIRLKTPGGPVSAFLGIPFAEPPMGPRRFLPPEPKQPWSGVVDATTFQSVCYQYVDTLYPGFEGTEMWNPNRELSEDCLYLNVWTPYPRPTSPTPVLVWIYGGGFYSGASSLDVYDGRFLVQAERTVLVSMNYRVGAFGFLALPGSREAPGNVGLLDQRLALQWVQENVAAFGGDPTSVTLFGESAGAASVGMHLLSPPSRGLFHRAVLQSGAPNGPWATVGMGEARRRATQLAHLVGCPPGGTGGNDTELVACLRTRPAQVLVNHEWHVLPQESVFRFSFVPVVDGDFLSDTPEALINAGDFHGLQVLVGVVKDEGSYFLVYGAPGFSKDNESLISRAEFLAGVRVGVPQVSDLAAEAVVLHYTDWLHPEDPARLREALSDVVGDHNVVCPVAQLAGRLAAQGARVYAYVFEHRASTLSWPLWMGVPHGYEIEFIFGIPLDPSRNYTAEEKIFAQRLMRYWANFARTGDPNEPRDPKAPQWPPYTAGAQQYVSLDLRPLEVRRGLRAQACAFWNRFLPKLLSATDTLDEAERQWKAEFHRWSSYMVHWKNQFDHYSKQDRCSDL
SMILES,Potency,"activity, negative = inhibition"
CC1=C(/C=C/C(C)=C/C=C/C(C)=C/CO)C(C)(C)CCC1,inactive,–
CCOC(=O)Cn1cccc1-c1nc(-c2ccc(OC)cc2)c(-c2ccc(OC)cc2)s1,–,0.352% [at 52.9 µM] (inactive)
O=c1[nH]c(=O)c2ccccc2o1,–,1.59% [at 52.9 µM] (inactive)
CCN(Cc1cccnc1)C(=O)c1cccc(Cl)c1[C@]1(C)C(=O)N(Cc2ccc(OC)cc2OC)c2ccc(Cl)cc21,–,3.66% (inactive)
CC(=O)N[C@@H](CS)C(=O)O,inactive,–
NS(=O)(=O)c1cc(C(=O)O)cc(N2CCCC2)c1Oc1ccccc1,–,2.56% [at 52.9 µM] (inactive)
COC(C)CCO (stereo not given),–,2.77% (inactive)
CC(C)OB(OC(C)C)OC(C)C,inactive,–
CCCCCOC(=O)CCC,–,12.8% (inactive)
Cc1cc(C)c(C(=O)O)c(C)c1,–,-4.35% (inactive)
CCO/C=C1\N=C(c2ccccc2)OC1=O,–,1.38% (inactive)
COCC(O)CO (stereo not given),–,1.5% (inactive)
CCc1cccc(CC)c1N(COC)C(=O)CS(=O)(=O)O,–,0.577% (inactive)
Cc1ccc(S(=O)(=O)N=C=O)cc1,inactive,–
C[C@]12CCC(=O)C=C1CC[C@@H]1[C@@H]2[C@@H](O)C[C@@]2(C)[C@H]1CC[C@]2(O)C(=O)CO,inactive,–
CCCCCCCCCC(=O)OC,inactive,–
"Cc1c2oc3c(C)ccc(C(=O)N[C@@H]4C(=O)N[C@H](C(C)C)C(=O)N5CCC[C@H]5C(=O)N(C)CC(=O)N(C)[C@@H](C(C)C)C(=O)O[C@@H]4C)c3nc-2c(C(=O)N[C@@H]2C(=O)N[C@H](C(C)C)C(=O)N3CCC[C@H]3C(=O)N(C)CC(=O)N(C)[C@@H](C(C)C)C(=O)O[C@@H]2C)c(N)c1=O (I: T[dV]P[Sar][NMeV] / II: T[dV]P[Sar][NMeV]; ester I:1-I:C, II:1-II:C; linker I:N-II:N via Actinocin(9to1))",inactive,–
N[C@@H](Cc1c[nH]c2ccc(O)cc12)C(=O)O,inactive,–
Nc1ccc(Oc2ccc(Cl)cc2)cc1,–,1.82% (inactive)
CC(=O)Oc1ccc([N+](=O)[O-])cc1CCl,–,39.1% (inactive)

SMILES,Potency,"activity, negative = inhibition"
C/C=C(\C)C(C)=O,–,-3.94% (inactive)
CCOCCn1c(C2CCN(CCc3ccc(C(C)(C)C(=O)O)cc3)CC2)nc2ccccc21,–,4.77% [at 52.9 µM] (inactive)
CC(=O)OC[C@H]1O[C@@](COC(C)=O)(O[C@H]2O[C@H](COC(C)=O)[C@@H](OC(C)=O)[C@H](OC(C)=O)[C@H]2OC(C)=O)[C@@H](OC(C)=O)[C@@H]1OC(C)=O,inactive,–
O=S(=O)(O)CO,–,25.7% (inactive)
CCCCCCCCC,inactive,–
CN(C)CCOCCN(C)C,inactive,–
CC/C=C\CC/C=C/C(OCC)OCC,–,-5.85% (inactive)
Nc1ccc2cc3ccccc3cc2c1,inactive,–
Cc1ccccc1S(=O)(=O)O,–,2.31% (inactive)
CC(C)OC(=O)COc1ccc(Cl)cc1Cl,inactive,–
c1ccc(CCCc2ccncc2)cc1,–,2.56% (inactive)
OCCOc1cccc(OCCO)c1,–,-2.23% (inactive)
Cc1cc(O)c2c(c1)C(=O)c1cc(O)cc(O)c1C2=O,inactive,–
Fc1ccc([C@@H]2CCNC[C@H]2COc2ccc3c(c2)OCO3)cc1,–,-0.617% [at 52.9 µM] (inactive)
O=C=Nc1cccc(C(F)(F)F)c1,–,0.154% (inactive)
CC1Cc2ccccc2N1NC(=O)c1ccc(Cl)c(S(N)(=O)=O)c1 (stereo not given),inactive,–
O=C(Cl)c1ccc(F)c(Cl)c1,–,-0.0969% (inactive)
C=CCCCCCCCCCCCCCCCC,–,2.13% [at 10.5 µM] (inactive)
OC1CCCC1,inactive,–
CC1(C)S[C@@H]2[C@H](NC(=O)COc3ccccc3)C(=O)N2[C@H]1C(=O)O,inactive,–
